Source: PubChem BioAssay (NCATS)
Inconclusive results are not listed. Unmarked numbers belong to inactive results. Calls of active or inactive are those of the source. Calls follow the shape of the dose curve; as a rule, active = well fitted inhibition curve with a large enough effect; inconclusive = small, poorly fitted or top-dose-only effect; inactive = no such curve, though single readings can be large or run the other way.

test system: Zika virus NS2B-NS3 protease (linked construct); experiment: Primary screen NINDS Rhodamine qHTS for Zika virus inhibitors (AID 1347160); details: purified NS2B-NS3 protease, Rhodamine110 substrate fluorescence; series mostly up to 57.1 µM; activity change, negative = inhibition: at the top concentration; also: nearly all actives have a fitted effect of over 55% in size
Source text: Avindra Nath, Ph.D., National Institute of Neurological Disorders and Stroke (NINDS), Bethesda, MD
Radhakrishnan Padmanabhan, Ph.D., Georgetown University (GU), Washington D.C.
Zika Virus causes congenital defects, including microcephaly and is associated with Guillain-Barre syndrome, eningoencephalitis and myelitis in infected adult. […] Using a target-based approach, we hope to establish a screening paradigm to uncover novel, cell-active NS2B-NS3 protease (Zika Virus) specific inhibitors from NCATS' collection of small molecules using qHTS.
Four assay panel was created to identify potential Zika Virus inhibitors. Namely, (1) GU unlinked NS2B-NS3 AMC tagged protease qHTS, (2) GU unlinked NS2B-NS3 Rhodamine tagged protease qHTS, (3) NINDS linked NS2B-NS3 AMC tagged protease qHTS, (4) NINDS linked NS2B-NS3 Rhodamine tagged protease qHTS. Active compounds were re-acquired and re-screened to confirm inhibition. Inhibitors were further screened against various confirmatory and counterscreens in dose response format.
Early Translation Branch (ETB)
National Center for Advancing Translational Sciences (NCATS), Rockville, MD
National Institute of Health (NIH), Bethesda, Maryland
For the linked assay, Nath lab (NINDS) provided the purified linked NS2B-NS3 protease which is consists of hydrophilic domain of NS2B linked to the NS3 protease domain by a flexible (-[…]-) linker. Control compound aprotinin is obtained from Thermo Scientific (#78432; Waltham, Massachusetts). Rhodamine110 substrate ([N-Cbz]-Nle-Lys-Arg-Arg-Rhod110-Arg-Arg-Lys-Nle-[N-Cbz]) was purchased from either Genscript or Bachem.
1536-well Protease (Rhodamine110 Substrate) Assay:
Briefly, 3 microL of enzyme (25 nM final concentration), in assay buffer (10 mM Tris-HCl pH 8.0 with 0.01% Tween 20) were dispensed into a 1,536-well solid-bottom black plate (Greiner Bio One, Monroe, NC). Twenty-three nL of compounds (final concentration range 7.28 nM to 114 microM) or control Aprotinin (final concentration range 3.47 nM to 114 microM) were transferred via Wako Pin-tool (Wako Automation, Richmond, VA). Samples were incubated (room temperature, protected from light) for 15 minutes followed by a 1 microL Rhodamine110 substrate addition (1.5 microM final concentration). Plates were then immediately read on a ViewLux High-throughput CCD imager (PerkinElmer, Waltham, MA) equipped with FITC fluorescence optics (480(20) nm excitation, 540(25) nm emission), then incubated (room temperature, protected from light) for 15 minutes (~15% conversion). The change in fluorescence intensity over the 15-minute reaction period was normalized against no-inhibitor and no-enzyme controls and the resulting percent inhibition data were fitted to a 4-parameter Hill equation. Aprotinin was used as intraplate control.
% is scaled to controls: 0 for no effect and ±100 for the full control effect; potency is read from the fitted curve at half-maximal effect.

SMILES | activity change, negative = inhibition | outcome | Potency
O=C(NS(=O)(=O)c1ccc(Br)s1)c1ccc(Cl)cc1Cl | -17.3% | – | –
Fc1ccc(-n2cc(CCCCN3CCC4(CC3)OCc3ccccc34)c3ccccc32)cc1 | 236% | – | –
COc1ccc(CNCc2cccc3ccccc23)cc1 | – | inactive | –
C=C(C)C(=O)O[C@H]1[C@H]2C(=C)C(=O)O[C@@H]2C[C@@H](C)[C@@H]2O[C@@H]2C(=O)[C@](C)(O)[C@@H]1OC(=O)C(=C)C | – | inactive [at 33.1 µM] | –
C=C1C(=O)OC2/C=C(\CO)CC/C=C(\C=O)C(OC)C(OC(=O)C(C)CC)C12 (stereo not given) | -14% [at 33.1 µM] | – | –
Cn1ncc(Cl)c1-c1cc(C(=O)NC(CN)Cc2ccc(F)c(F)c2)oc1Cl (stereo not given) | 122% | – | –
Cc1ccc(C)c(NC(=O)[C@@H]2CCCN2S(=O)(=O)c2cccc3cccnc23)c1 | 12.7% | – | –
O=C(C(Cc1cccc(C(F)(F)F)c1)NS(=O)(=O)c1cc(F)c2c(c1)CCNC2)N1CCCC1 (stereo not given) | – | inactive | –
CC1(CO)CC(O)[C@]2(C(=O)O)CCC34CC3(C=CC3[C@]5(C)C(CC[C@]34C)C(C)(CO)[C@@H](O)[C@H](O)[C@@H]5O)C2C1 (stereo not given in full) | -18% [at 33.1 µM] | – | –
O=C(COc1ccc(C(=O)c2ccccc2)cc1)NC1CCN(Cc2ccccc2)CC1 | 40.3% | – | –
COC(=O)c1ccc2c(c1)nc(NC(=O)c1ccccc1)n2CCCc1ccccc1 | -5.35% | – | –
O=C(Nc1ccccc1)N1CCN(c2nc(-c3ccccc3)ns2)CC1 | 24.1% | – | –
CCN(CC)C(=O)C(c1ccccc1)N1CCN(c2ccc(NC(=O)c3ccccc3-c3cccnc3)cc2F)CC1 (stereo not given) | 43.2% | – | –
C/C=C(/C)C(=O)O[C@H]1C=C(CO)C(=O)[C@H](OC(=O)/C(C)=C/CO)[C@H]1C(C)C | – | inactive [at 33.1 µM] | –
CC(C)C(C)C(O)C1CC23CC(=O)C4(O)C(=C2CCC3C1C)C=CC1(O)CC(O)CCC14C (stereo not given) | -0.561% [at 33.1 µM] | – | –
CNc1nc(NCc2ccc(NS(C)(=O)=O)cc2Cl)cc(-c2ccccn2)n1 | – | inactive | –
COc1cc2c(cc1OC(C)C)[C@H](c1ccc(Cl)cc1)N(c1ccc(N(C)CC3CCC(N4CCN(C)C(=O)C4)CC3)cc1)C(=O)C2 (stereo not given in full) | 16.4% | – | –
CC[C@@H]1C[C@]1(NC(=O)[C@@H]1C[C@@H]2CN1C(=O)[C@H](C(C)(C)C)NC(=O)OCC(C)(C)CCCCc1cccc3c1CN(C3)C(=O)O2)C(=O)NS(=O)(=O)C1CC1 | – | – | 22.4 µM (active)
Nc1nc2c(s1)CCN(Cc1ccc(Cl)cc1)CC2 | 43.2% | – | –
C#CCOc1ccc2c(c1)c(-c1ccc(C(C)C)cc1)nc(=O)n2C(C)C | -12.3% | – | –

SMILES | activity change, negative = inhibition | outcome | Potency
C=C1CC(=O)C2OC2(C)CC2OC(=O)C(=C)C2C(O)C1OC(=O)/C(C)=C\C (stereo not given) | 11.8% [at 33.1 µM] | – | –
Fc1ccc2[nH]ccc2c1-c1nc(N2CCOCC2)c2sc(CN3CCN(CC4CC4)CC3)cc2n1 | 49.1% | – | –
CCOC(=O)N1CCC(CN(Cc2ccc(Cl)cc2)Cc2ccc([N+](=O)[O-])s2)C1 (stereo not given) | 1.42% | – | –
C[C@@]12C(=O)N(c3ccc(C(=O)Nc4cccc5cccnc45)cc3)C(=O)[C@@H]1[C@@H]1C=C[C@H]2C1 | 0.854% | – | –
O=C(NCCCNc1nc(Nc2cccc(CN3CCOCC3)c2)ncc1C1CC1)C1CCC1 | 54.7% | – | –
O=C1COc2nccc(-c3ccccc3F)c2CN1Cc1cc(C(F)(F)F)cc(C(F)(F)F)c1 | -18.5% | – | –
CNC(=O)[C@@H](c1ccccc1)N1CCc2cc(OC)c(OC)cc2[C@@H]1CCc1ccc(C(F)(F)F)cc1 | 42.7% | – | –
CCC[C@H](N[C@H]1CCc2cc(F)cc(F)c2C1)C(=O)Nc1cn(C(C)(C)CNCC(C)(C)C)cn1 | 143% | – | –
C=C1CCN([C@H](C)[C@](O)(Cn2cncn2)c2ccc(F)cc2F)CC1 | 23.8% | – | –
c1ccc(-c2cnn3cc(-c4ccc(OCCN5CCOCC5)cc4)cnc23)cc1 | 7.54% | – | –
Cc1csc2c(N[C@@H](C)CN3CCN(S(=O)(=O)c4ccc(Cl)c(Cl)c4)CC3)ncnc12 | – | inactive | –
Cc1cc(NC(=O)NCCN2CCC(O)(Cc3ccccc3)CC2)c2ccccc2n1 | 18.3% | – | –
CC(C)c1ccc(-c2cc(=O)c3ccccc3o2)cc1 | -10.4% | – | –
CC(=O)O[C@H]1C[C@@](O)(C(C)C)[C@@H]2[C@@H](OC(=O)c3ccc(O)cc3)CC(C)=CC[C@@]12C | -22% [at 33.1 µM] | – | –
Cc1ccc(-c2c(C(=O)CCl)n(CCCO)c3ncnc(N)c23)cc1 | 38.2% | – | –
CC#C[C@@H](CC(=O)O)c1ccc(OCc2cccc(-c3ccc(C(F)(F)F)cc3)c2)cc1 | – | – | 1.58 µM (active)
CC[C@H]1OC(=O)[C@H](C)[C@@H](O[C@H]2C[C@@](C)(OC)[C@@H](O)[C@H](C)O2)[C@H](C)[C@@H](O[C@H]2O[C@H](C)C[C@H](N(C)C)[C@H]2O)[C@](C)(O)C[C@@H](C)C(=O)[C@H](C)[C@@H](O)[C@]1(C)O | 22.6% [at 33.1 µM] | – | –
C=CC(=O)N1CCCN(c2cc(NCCC(=O)O)nc(-c3ccccn3)n2)CC1 | 8.41% | – | –
CC(=O)O[C@@H]1C[C@@]2(C)C(CC[C@]3(C)C2CC=C2C4CC(C)(C)CC[C@]4(C(=O)O)CC[C@]23C)C(C)(C)[C@H]1O (stereo not given in full) | – | – | 11.2 µM (active)
CCc1ccccc1OC[C@@H](O)CN[C@H]1CCCc2ccccc21 | 140% | – | –
